The campaign covered roughly 39,000 compounds. About 3,300 (8.5%) were called active. What follows is part of a selection rich in actives, with near analogues and random picks from the rest.

The text below walks through data of the antibiotic and cytotoxicity screens of Wong et al. (2023).

The test system of this experiment is HepG2. In words: cytotoxicity call (relative viability < 0.9). Particulars: 10 µM.
In the case of `C[C@H]1CN([C@@H](C)CO)C(=O)c2cc(NC(=O)Nc3cccc4ccccc34)ccc2O[C@@H]1CN(C)CC1CCCCC1`, the cytotoxicity call is “inactive”.
Take `C[C@@H]1CCCCO[C@@H](CN(C)C(=O)CCC(F)(F)F)[C@H](C)CN([C@H](C)CO)C(=O)c2cc(NS(=O)(=O)c3cccs3)ccc2O1`: the cytotoxicity call is “inactive”.
The entry for `C[C@@H]1CN([C@H](C)CO)C(=O)c2cc(NC(=O)Nc3ccccc3)ccc2O[C@@H](C)CCCCO[C@H]1CN(C)S(=O)(=O)c1ccc(Cl)cc1` is “active”; for `CSc1ccc2c(c1)N(CCC1CCCCN1C)c1ccccc1S2.Cl` (stereo not given) it is “active”; for `C[C@@H]1CN([C@@H](C)CO)C(=O)c2cc(NC(=O)Nc3ccccc3)ccc2O[C@H]1CN(C)S(=O)(=O)c1cn(C)cn1` it is “inactive”.
To `CO[C@@H]1CN(C)C(=O)c2cc(NS(=O)(=O)CC(F)(F)F)ccc2OC[C@@H](C)N(Cc2ccccn2)C[C@@H]1C` belongs “inactive”; to `C[C@@H]1CCCCO[C@H](CN(C)S(=O)(=O)c2cccs2)[C@H](C)CN([C@@H](C)CO)C(=O)c2cc(NC(=O)CCC(F)(F)F)ccc2O1`, “inactive”.
On to `C[C@H]1CN([C@@H](C)CO)C(=O)c2cccc(NC(=O)Nc3ccc(C(F)(F)F)cc3)c2O[C@@H]1CN(C)C(=O)Nc1ccccc1`, for which the cytotoxicity call is “active”.
As to `CCc1nc2ccc(C(=O)NCc3ccccc3OC)cn2c1N(CC)Cc1cccc(Br)c1`, the cytotoxicity call is “inactive”.
The entry for `C[C@H]1CCCCO[C@H](CN(C)C(=O)NC2CCCCC2)[C@@H](C)CN([C@@H](C)CO)C(=O)c2cc(NC(=O)C3CCCCC3)ccc2O1` is “inactive”; for `C[C@H]1CN(C(=O)CSc2nnc3c4ccccc4n(Cc4cccc(Cl)c4)c3n2)CCN1C(=O)c1ccccc1F` it is “inactive”; for `CN(C)CCC=C1c2ccccc2COc2ccccc21.Cl` it is “active”.
Regarding `O=CN[C@H](Cc1ccccc1)C(=O)O`, the cytotoxicity call was “inactive”.
The entry for `C[C@@H]1CCCCO[C@@H](CN(C)CC2CC2)[C@H](C)CN([C@@H](C)CO)C(=O)c2cc(NC(=O)c3ccccc3)ccc2O1` is “inactive”; for `CC(C)[Si]1(C(C)C)OCc2cc(-c3ccc(-c4ccc(Cl)c(Cl)c4)o3)nc(-c3ccccc3)c21` it is “inactive”.
The entry for `C[C@@H]1CN([C@H](C)CO)C(=O)c2cccc(NC(=O)c3ccno3)c2O[C@H]1CN(C)S(=O)(=O)c1cccs1` is “inactive”; for `COc1ccc(C(=O)Nc2cccc(CN3C(=O)[C@@]4(O[C@@H](CC(=O)N5Cc6ccccc6C[C@H]5CO)[C@H]([Si](C)(C)c5ccc(OC)cc5)[C@H]4C)c4ccccc43)c2)cc1` it is “active”; for `C[C@@H]1CCCCO[C@@H](CN(C)CC2CCCCC2)[C@@H](C)CN([C@H](C)CO)C(=O)c2cc(NC(=O)c3ccccc3)ccc2O1` it is “active”.
The entry for `C[C@@H]1CN([C@H](C)CO)C(=O)c2cc(NC(=O)C3CCCCC3)ccc2O[C@@H](C)CCCCO[C@@H]1CN(C)CC1CCCCC1` is “active”.
On to `CCCNC(=O)C[C@H]1CC[C@@H]2[C@H](COc3ccc(NC(=O)c4ccc5c(c4)OCO5)cc3C(=O)N2C)O1`, for which the cytotoxicity call was “inactive”.
To `COc1cccc(-c2cnc3c(c2)C(=O)N([C@H](C)CO)C[C@H](C)[C@H](CN(C)S(=O)(=O)c2ccccc2)O3)c1` belongs “active”; to `CO[C@H]1O[C@H](CO)[C@@H](OC(=O)Nc2ccccc2-c2ccccc2)[C@H](OC(=O)Nc2ccc3c(c2)OCO3)[C@@H]1OC(=O)Nc1ccc2c(c1)OCO2`, “inactive”.
The entry for `C[C@H](CO)N1C[C@H](C)[C@H](CN(C)C(=O)Cc2ccccc2)OCCCC[C@H](C)Oc2ccc(NS(=O)(=O)c3cccs3)cc2C1=O` is “inactive”.
Consider `COc1ccc(NC(=O)Nc2ccc3c(c2)C(=O)N([C@H](C)CO)C[C@@H](C)[C@@H](CN(C)Cc2ccc(Cl)c(Cl)c2)O3)cc1`, for which the cytotoxicity call is “inactive”.
The entry for `Cc1ccc(S(=O)(=O)N(C)C[C@@H]2Oc3ccc(N(C)C)cc3CC(=O)N([C@H](C)CO)C[C@H]2C)cc1` is “inactive”.
Take `COc1ccc(NC(=O)Nc2cccc3c2O[C@@H](CN(C)C(=O)Nc2ccc(C(F)(F)F)cc2)[C@@H](C)CN([C@@H](C)CO)C3=O)cc1`: the cytotoxicity call was “inactive”.
Consider `C[C@@H]1CN([C@H](C)CO)C(=O)c2cccc(NC(=O)c3nc4ccccc4s3)c2O[C@H]1CN(C)Cc1ccc(Oc2ccccc2)cc1`, for which the cytotoxicity call is “inactive”.
Consider `Cc1ccc(S(=O)(=O)Nc2ccc3c(c2)C(=O)N([C@@H](C)CO)C[C@H](C)[C@@H](CN(C)C(=O)Cc2ccccc2)OCCCC[C@@H](C)O3)cc1`, for which the cytotoxicity call was “active”.
The entry for `C[C@@H]1CN([C@H](C)CO)C(=O)c2cccc(NC(=O)Nc3cccc4ccccc34)c2O[C@@H]1CN(C)S(=O)(=O)c1cccs1` is “active”.
The entry for `COc1ccc(NC(=O)Nc2ccc3c(c2)C(=O)N([C@H](C)CO)C[C@H](C)[C@@H](CN(C)Cc2ccc(-c4ccccc4)cc2)O3)cc1` is “inactive”; for `C=CCOC(=O)[C@H]1[C@@H]2C(=O)O[C@@H](c3ccccc3)[C@@H](c3ccccc3)N2[C@@H](c2ccc(OCCOC(=O)[C@H]3C[C@H]4C(=O)N[C@@H](CCCCNC(C)=O)C(=O)N4[C@H]3c3cccc(OCCO)c3)cc2)[C@]12C(=O)Nc1ccc(I)cc12` it is “inactive”; for `Cc1noc(C)c1S(=O)(=O)N(C)C[C@@H]1OCCCC[C@@H](C)Oc2ccc(N(C)C)cc2C(=O)N([C@H](C)CO)C[C@H]1C` it is “inactive”.
`C[N+]1(C)C[C@H](O)[C@H](C(=O)O)C1`: the cytotoxicity call is “active”.
To `COc1cc(CN2CCC(C(=O)N[C@@H](c3ccc(-c4ccccc4)cc3)c3cnccn3)CC2)cc(OC)c1` belongs “active”; to `C[C@@H]1CN([C@H](C)CO)C(=O)c2cc(NC(=O)CCCCCC(=O)Nc3ccccc3N)ccc2O[C@@H]1CN(C)Cc1ccc(C(F)(F)F)cc1`, “inactive”; to `Cc1noc(C)c1S(=O)(=O)Nc1cccc2c1O[C@@H](CN(C)S(=O)(=O)c1ccccc1)[C@@H](C)CN([C@@H](C)CO)C2=O`, “inactive”.
The entry for `C[C@@H]1CCCCO[C@@H](CN(C)C(=O)Nc2cccc3ccccc23)[C@@H](C)CN([C@H](C)CO)C(=O)c2cc(NC(=O)Nc3ccccc3)ccc2O1` is “inactive”; for `C[C@H](CO)N1C[C@H](C)[C@@H](CN(C)Cc2ccc(C(F)(F)F)cc2)OCCCC[C@H](C)Oc2ccc(NC(=O)CCC(F)(F)F)cc2C1=O` it is “inactive”.
The entry for `C[C@@H]1CN([C@@H](C)CO)C(=O)c2cc(NC(=O)Nc3cccc4ccccc34)ccc2O[C@@H]1CN(C)Cc1ccc(C(=O)O)cc1` is “inactive”; for `COCCOC(=O)N1C(=O)[C@@]2(c3cc(C#CC4(O)CCCCCC4)ccc31)[C@H](c1ccc(OCCO)cc1)N1[C@H](c3ccccc3)[C@H](c3ccccc3)OC(=O)[C@H]1[C@@H]2C(=O)N1CCCCCCC1` it is “active”; for `COc1ccc(C(=O)c2ccccc2O)c(O)c1` it is “inactive”.
On to `C(=N\c1ccccc1)/c1ccccc1`, for which the cytotoxicity call is “inactive”.
As for `O=C(O[C@@H]1Cc2c(O)cc(O)cc2O[C@@H]1c1cc(O)c(O)c2c(=O)c(O)cc([C@H]3Oc4cc(O)cc(O)c4C[C@H]3O)c-2c1)c1cc(O)c(O)c(O)c1`, the cytotoxicity call is “active”.
The entry for `C[C@@H]1CN([C@H](C)CO)C(=O)c2cc(NC(=O)Nc3ccc(C(F)(F)F)cc3)ccc2O[C@H]1CN(C)CC1CCCCC1` is “active”.
For `C[C@H]1CN([C@@H](C)CO)C(=O)c2cc(NS(=O)(=O)c3ccc(Cl)cc3)ccc2O[C@@H]1CN(C)C(=O)Nc1ccc(C(F)(F)F)cc1`, the cytotoxicity call was “inactive”.
In the case of `Cc1noc(C)c1NC(=O)N(C)C[C@@H]1Oc2ccc(NC(=O)CCN3CCOCC3)cc2C(=O)N([C@H](C)CO)C[C@H]1C`, the cytotoxicity call was “inactive”.
To `C[C@H]1CN([C@@H](C)CO)C(=O)c2cc(NC(=O)CCC(F)(F)F)ccc2O[C@@H]1CN(C)Cc1ccc(C(=O)Nc2ccccc2N)cc1` belongs “inactive”.
The entry for `C[C@H]1CCCCO[C@H](CN(C)Cc2ccc3c(c2)OCO3)[C@@H](C)CN([C@@H](C)CO)C(=O)c2cc(NC(=O)Nc3cccc4ccccc34)ccc2O1` is “active”; for `COc1ccc(S(=O)(=O)N(C)C[C@@H]2Oc3c(NC(=O)c4ccncc4)cccc3C(=O)N([C@H](C)CO)C[C@H]2C)cc1` it is “inactive”; for `C[C@@H]1CN([C@@H](C)CO)C(=O)Cc2cc(NC(=O)CCCCCC(=O)Nc3ccccc3N)ccc2O[C@@H]1CN(C)C(=O)Nc1cccc2ccccc12` it is “inactive”.
The entry for `C[C@H](CO)N1C[C@H](C)[C@@H](CN(C)Cc2ccc(-c3ccccc3)cc2)Oc2c(NC(=O)C3CCOCC3)cccc2C1=O` is “inactive”; for `C[C@@H]1CN([C@H](C)CO)C(=O)c2cccc(NC(=O)c3ccc(-c4nccs4)cc3)c2O[C@@H]1CN(C)Cc1ccccc1` it is “inactive”; for `CN1CCN(C(=O)C[C@@H]2C=C[C@@H](NC(=O)Nc3ccccc3F)[C@H](CO)O2)CC1` it is “inactive”.
Take `CN(C)CC(=O)N1CC2(C1)[C@@H](c1ccccc1)[C@@H](CO)N2S(C)(=O)=O`: the cytotoxicity call was “inactive”.
To `C[C@H](CO)N1C[C@H](C)[C@@H](CN(C)C(=O)CCC(F)(F)F)OCCCC[C@H](C)Oc2ccc(NC(=O)C3CCCCC3)cc2C1=O` belongs “inactive”; to `C[C@@]1(F)[C@H](O)[C@@H](CO)O[C@H]1n1ccc(N)nc1=O`, “inactive”.
The entry for `C[C@H](CO)N1C[C@H](C)[C@@H](CN(C)C(=O)c2ccncc2)OCCCC[C@H](C)Oc2ccc(NS(=O)(=O)c3cn(C)cn3)cc2C1=O` is “inactive”.
To `C[C@@H]1CN([C@H](C)CO)C(=O)c2cccc(NC(=O)C3CC3)c2O[C@@H]1CN(C)S(=O)(=O)c1cccs1` belongs “inactive”; to `Cc1cc(NC(=O)CSc2nnc[nH]2)no1`, “inactive”.
Regarding `O=C(C[C@@H]1C[C@@H]2c3cc(NS(=O)(=O)c4ccc(F)cc4)ccc3O[C@@H]2[C@H](CO)O1)NCCc1ccccc1`, the cytotoxicity call was “inactive”.
Turning to `Cc1cc(=O)[n+]2cccc(O)c2[nH]1`, the cytotoxicity call is “inactive”.
On to `C[C@@H]1CN([C@H](C)CO)C(=O)c2cc(NS(=O)(=O)c3cn(C)cn3)ccc2O[C@@H]1CN(C)S(=O)(=O)c1cccs1`, for which the cytotoxicity call is “inactive”.
The entry for `COc1ccc(S(=O)(=O)Nc2ccc3c(c2)C(=O)N([C@H](C)CO)C[C@H](C)[C@@H](CN(C)Cc2ccc(Cl)c(Cl)c2)O3)cc1` is “inactive”; for `Cc1ccc(S(=O)(=O)N(C)C[C@@H]2Oc3cc(Br)ccc3S(=O)(=O)N([C@@H](C)CO)C[C@H]2C)cc1` it is “inactive”; for `C[C@@H]1CN([C@@H](C)CO)C(=O)c2cc(NC(=O)Nc3cccc4ccccc34)ccc2O[C@@H](C)CCCCO[C@@H]1CN(C)Cc1ccccc1` it is “active”.
